Measurements: PubChem BioAssay (NCATS)
Inconclusive results are not listed. Calls of active or inactive are those of the source. The call rests on the fitted dose curve.

The molecules below were run against Vitamin D3 receptor (Homo sapiens) (UniProt P11473) (assay: qHTS assay for small molecule antagonists of vitamin D receptor signaling (AID 588541;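 further: receptor activated by calcitriol during compound treatment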)). Conditions: HEK293T VDR-UAS-bla, beta-lactamase ratio, antagonist mode; series mostly up to 76.7 µM; activity change, negative = inhibition: at the top concentration.
Sequence of Vitamin D3 receptor (Homo sapiens) (P11473 whole entry, looked up): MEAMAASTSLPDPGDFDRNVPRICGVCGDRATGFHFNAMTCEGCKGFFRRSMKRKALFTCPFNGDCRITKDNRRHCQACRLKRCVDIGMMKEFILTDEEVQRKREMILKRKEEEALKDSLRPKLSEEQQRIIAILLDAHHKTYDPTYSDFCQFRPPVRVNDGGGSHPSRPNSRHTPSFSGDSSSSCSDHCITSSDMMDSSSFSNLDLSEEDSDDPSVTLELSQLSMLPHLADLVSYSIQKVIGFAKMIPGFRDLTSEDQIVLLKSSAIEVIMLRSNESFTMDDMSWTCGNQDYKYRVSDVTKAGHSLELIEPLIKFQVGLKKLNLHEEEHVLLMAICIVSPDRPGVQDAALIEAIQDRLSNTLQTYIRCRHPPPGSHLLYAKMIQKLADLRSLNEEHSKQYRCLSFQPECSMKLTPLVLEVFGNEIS
Description: NIH Chemical Genomics Center [NCGC]
U.S. Environmental Protection Agency [EPA]
National Institutes of Environmental Health Sciences [NIEHS]
National Toxicology Program [NTP]
The Vitamin D receptor (VDR) is a member of nuclear hormone receptor superfamily and it plays a critical role in calcium homeostasis and bone metabolism. It plays a role in inducing cell differentiation, inhibiting cell growth and in thrombogenicity. So, VDR that mediates these effects represents a pharmacological target in prevention and treatment of hyperproliferative malignancies, such as cancer and psoriasis, cardiovascular, immunological, inflammatory and renal diseases etc.
NCGC Assay Protocol Summary
Using a beta-lactamase reporter-gene under control of Vitamin D receptor (VDR) response element, a cell-based assay [GeneBLAzer (VDR -UAS-bla assay developed by Invitrogen] was used to measure VDR ligands signaling. GeneBLAzer VDR -UAS-bla HEK293T cells were used with assay medium containing 2% charcoal-stripped FBS. The assay was performed in clear bottom black Greiner 1536-well plates. Library compounds were measured for their ability to inhibit the reporter gene activity. Compounds were screened in a titration series in 1536-well format. The fluorescence intensity (405 nm excitation, 460/530 nm emission) was measured using an EnVision plate reader. Data was normalized relative to 1-alpha,25-Dihydroxy vitaminD3 control (50 nM, 100%) and DMSO only wells (basal, 0%). Concentration-response titration points for each compound were fitted to the Hill equation yielding concentrations of half-maximal inhibition (IC50) and maximal response (efficacy) values.
qHTS protocol for VDR beta-lactamase assay in antagonist mode
[Step] [Parameter] [Value] [Description]
1. Reagent; 5 uL; 2000 cells/well
2. Incubation; 37 C for 5 hrs
4. Controls (DMSO); 23 nL,
5. Agonist (Stimulator); 1uL; 1-alpha,25-Dihydroxy vitaminD3 at 50 nM and 3 nM final concentrations
6. Incubation; 37 C for 16 hrs
7. Detection reagent; 1 uL of CCF4-dye
8. Incubation; RT for 2 hrs
9. Detection; Fluorescence; Envision plate reader
On the % scale 0 is the no-effect control and ±100 the full control effect.

Row | SMILES | activity change, negative = inhibition | outcome
1 | C[C@H]1C(=O)O[C@@H]2CCN3CC=C(COC(=O)[C@](C)(O)[C@]1(C)O)[C@H]23 | 2.29% (inactive) | –
2 | CCCCCCCCC(=O)NCc1ccc(O)c(OC)c1 | 2.84% (inactive) | –
3 | CCCCCCCCCCCC[N+](C)(C)CCOc1ccccc1 | -14% (inactive) | –
4 | C=CCOC(Cn1ccnc1)c1ccc(Cl)cc1Cl (stereo not given) | – | inactive
5 | O=C(NC(=O)c1c(F)cccc1F)Nc1cc(Cl)c(OC(F)(F)C(F)C(F)(F)F)cc1Cl (stereo not given) | -0.806% (inactive) | –
6 | COP(=S)(OC)Oc1ccc(Sc2ccc(OP(=S)(OC)OC)cc2)cc1 | -8.78% (inactive) | –
7 | CNC(=O)Oc1cccc2ccccc12 | – | inactive
8 | O=c1n(Cl)c(=O)n(Cl)c(=O)n1Cl | -5.43% (inactive) | –
9 | COCC(=O)N(c1c(C)cccc1C)C(C)C(=O)OC (stereo not given) | -0.408% (inactive) | –
10 | CCNc1nc(Cl)nc(NCC)n1 | -1.04% (inactive) | –
